# Columns and labels:
# [1] = target: RAC-alpha serine/threonine-protein kinase (Homo sapiens) (UniProt P31749); conditions: at 0.1 µM
# [2] = target: RAC-alpha serine/threonine-protein kinase (Homo sapiens) (UniProt P31749); conditions: at 1 µM
# [3] = target: RAC-beta serine/threonine-protein kinase (Homo sapiens) (UniProt P31751); conditions: at 0.1 µM
# [4] = target: RAC-beta serine/threonine-protein kinase (Homo sapiens) (UniProt P31751); conditions: at 1 µM
# [5] = target: RAC-gamma serine/threonine-protein kinase (Homo sapiens) (UniProt Q9Y243); conditions: at 0.1 µM
# [6] = target: RAC-gamma serine/threonine-protein kinase (Homo sapiens) (UniProt Q9Y243); conditions: at 1 µM
# [7] = target: G protein-coupled receptor kinase 6 (Homo sapiens) (UniProt P43250); conditions: at 0.1 µM
# [8] = target: G protein-coupled receptor kinase 6 (Homo sapiens) (UniProt P43250); conditions: at 1 µM
# [9] = target: T1, Rhodopsin kinase GRK7 (Homo sapiens) (UniProt Q8WTQ7); conditions: at 0.1 µM
# T1 sequence (whole entry): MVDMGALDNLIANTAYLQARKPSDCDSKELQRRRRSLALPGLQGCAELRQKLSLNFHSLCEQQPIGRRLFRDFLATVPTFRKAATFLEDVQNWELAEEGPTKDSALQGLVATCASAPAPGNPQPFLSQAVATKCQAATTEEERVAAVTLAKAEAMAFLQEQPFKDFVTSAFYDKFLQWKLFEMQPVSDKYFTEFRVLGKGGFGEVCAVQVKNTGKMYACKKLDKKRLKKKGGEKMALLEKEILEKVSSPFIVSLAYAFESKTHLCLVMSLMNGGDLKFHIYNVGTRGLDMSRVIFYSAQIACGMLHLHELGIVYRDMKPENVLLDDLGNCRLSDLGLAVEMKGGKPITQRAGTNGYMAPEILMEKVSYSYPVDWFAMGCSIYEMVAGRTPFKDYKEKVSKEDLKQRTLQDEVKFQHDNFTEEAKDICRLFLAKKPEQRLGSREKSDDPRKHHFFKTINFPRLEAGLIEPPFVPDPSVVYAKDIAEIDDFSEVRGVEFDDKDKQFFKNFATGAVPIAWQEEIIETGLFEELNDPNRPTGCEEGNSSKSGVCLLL
# [10] = target: T1, Rhodopsin kinase GRK7 (Homo sapiens); conditions: at 1 µM
# [11] = target: Serine/threonine-protein kinase MRCK alpha (Homo sapiens) (UniProt Q5VT25); conditions: at 0.1 µM
# [12] = target: Serine/threonine-protein kinase MRCK alpha (Homo sapiens) (UniProt Q5VT25); conditions: at 1 µM
# [13] = target: Serine/threonine-protein kinase MRCK beta (Homo sapiens) (UniProt Q9Y5S2); conditions: at 0.1 µM
# [14] = target: Serine/threonine-protein kinase MRCK beta (Homo sapiens) (UniProt Q9Y5S2); conditions: at 1 µM
# [15] = target: Ribosomal protein S6 kinase alpha-5 (Homo sapiens) (UniProt O75582); conditions: at 0.1 µM
# [16] = target: Ribosomal protein S6 kinase alpha-5 (Homo sapiens) (UniProt O75582); conditions: at 1 µM
# [17] = target: Ribosomal protein S6 kinase alpha-4 (Homo sapiens) (UniProt O75676); conditions: at 0.1 µM
# [18] = target: Ribosomal protein S6 kinase alpha-4 (Homo sapiens) (UniProt O75676); conditions: at 1 µM
# [19] = target: Ribosomal protein S6 kinase beta-1 (Homo sapiens) (UniProt P23443); conditions: at 0.1 µM
# [20] = target: Ribosomal protein S6 kinase beta-1 (Homo sapiens) (UniProt P23443); conditions: at 1 µM
# Chain of Serine/threonine-protein kinase MRCK beta (Homo sapiens) (Q9Y5S2 whole entry): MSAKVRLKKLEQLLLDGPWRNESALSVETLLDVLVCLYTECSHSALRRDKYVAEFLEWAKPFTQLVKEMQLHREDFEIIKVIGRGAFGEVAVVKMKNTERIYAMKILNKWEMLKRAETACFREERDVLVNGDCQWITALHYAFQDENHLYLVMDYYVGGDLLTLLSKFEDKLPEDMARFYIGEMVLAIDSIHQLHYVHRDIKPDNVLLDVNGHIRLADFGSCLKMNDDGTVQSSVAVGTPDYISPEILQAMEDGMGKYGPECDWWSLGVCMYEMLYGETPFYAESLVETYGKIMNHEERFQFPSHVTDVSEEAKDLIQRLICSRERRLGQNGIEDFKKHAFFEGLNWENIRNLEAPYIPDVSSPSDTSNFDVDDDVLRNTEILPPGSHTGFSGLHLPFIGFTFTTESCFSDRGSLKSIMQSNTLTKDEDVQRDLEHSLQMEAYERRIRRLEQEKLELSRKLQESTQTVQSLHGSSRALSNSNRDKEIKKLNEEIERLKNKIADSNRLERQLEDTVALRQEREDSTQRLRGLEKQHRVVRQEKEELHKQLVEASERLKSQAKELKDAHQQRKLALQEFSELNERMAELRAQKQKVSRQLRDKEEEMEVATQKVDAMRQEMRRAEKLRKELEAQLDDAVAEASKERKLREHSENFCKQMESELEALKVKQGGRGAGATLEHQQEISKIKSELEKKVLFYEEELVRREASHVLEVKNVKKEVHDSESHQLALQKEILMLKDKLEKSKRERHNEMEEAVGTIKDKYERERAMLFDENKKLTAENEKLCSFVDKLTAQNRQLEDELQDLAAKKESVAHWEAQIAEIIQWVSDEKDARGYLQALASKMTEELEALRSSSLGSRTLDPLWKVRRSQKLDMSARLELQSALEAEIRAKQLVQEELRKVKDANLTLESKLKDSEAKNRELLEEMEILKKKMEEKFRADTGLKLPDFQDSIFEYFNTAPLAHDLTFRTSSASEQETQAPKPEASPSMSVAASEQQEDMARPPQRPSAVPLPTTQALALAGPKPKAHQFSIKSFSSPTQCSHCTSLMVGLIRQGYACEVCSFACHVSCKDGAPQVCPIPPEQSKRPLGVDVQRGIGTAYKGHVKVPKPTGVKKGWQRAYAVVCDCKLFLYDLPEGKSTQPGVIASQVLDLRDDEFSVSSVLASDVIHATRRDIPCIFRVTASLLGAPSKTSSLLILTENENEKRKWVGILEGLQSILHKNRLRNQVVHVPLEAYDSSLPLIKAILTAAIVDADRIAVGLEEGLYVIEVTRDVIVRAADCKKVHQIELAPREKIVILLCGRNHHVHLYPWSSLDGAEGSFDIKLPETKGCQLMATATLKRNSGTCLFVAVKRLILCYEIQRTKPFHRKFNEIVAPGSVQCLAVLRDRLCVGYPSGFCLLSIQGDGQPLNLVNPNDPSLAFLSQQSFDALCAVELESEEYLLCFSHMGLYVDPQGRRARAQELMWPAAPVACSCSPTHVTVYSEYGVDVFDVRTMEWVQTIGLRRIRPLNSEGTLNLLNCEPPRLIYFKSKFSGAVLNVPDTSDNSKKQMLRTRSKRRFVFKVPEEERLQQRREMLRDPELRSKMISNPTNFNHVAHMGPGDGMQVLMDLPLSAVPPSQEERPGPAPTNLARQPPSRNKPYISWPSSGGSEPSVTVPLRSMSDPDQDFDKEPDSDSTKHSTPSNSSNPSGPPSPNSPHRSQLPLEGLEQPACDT
# Chain of RAC-gamma serine/threonine-protein kinase (Homo sapiens) (Q9Y243 whole entry): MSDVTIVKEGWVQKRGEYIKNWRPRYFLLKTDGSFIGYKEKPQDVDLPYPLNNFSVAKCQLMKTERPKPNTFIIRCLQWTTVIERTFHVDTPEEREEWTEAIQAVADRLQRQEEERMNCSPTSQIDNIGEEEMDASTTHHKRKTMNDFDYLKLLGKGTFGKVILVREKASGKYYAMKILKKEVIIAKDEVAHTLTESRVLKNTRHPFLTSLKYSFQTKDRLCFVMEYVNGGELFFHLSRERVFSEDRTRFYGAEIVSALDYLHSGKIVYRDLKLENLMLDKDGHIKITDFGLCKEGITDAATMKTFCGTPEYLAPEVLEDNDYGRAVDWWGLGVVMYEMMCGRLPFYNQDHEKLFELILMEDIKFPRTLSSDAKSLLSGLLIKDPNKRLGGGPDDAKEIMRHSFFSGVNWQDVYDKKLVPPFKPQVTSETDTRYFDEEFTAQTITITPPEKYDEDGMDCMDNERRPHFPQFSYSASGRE
# Chain of RAC-alpha serine/threonine-protein kinase (Homo sapiens) (P31749 whole entry): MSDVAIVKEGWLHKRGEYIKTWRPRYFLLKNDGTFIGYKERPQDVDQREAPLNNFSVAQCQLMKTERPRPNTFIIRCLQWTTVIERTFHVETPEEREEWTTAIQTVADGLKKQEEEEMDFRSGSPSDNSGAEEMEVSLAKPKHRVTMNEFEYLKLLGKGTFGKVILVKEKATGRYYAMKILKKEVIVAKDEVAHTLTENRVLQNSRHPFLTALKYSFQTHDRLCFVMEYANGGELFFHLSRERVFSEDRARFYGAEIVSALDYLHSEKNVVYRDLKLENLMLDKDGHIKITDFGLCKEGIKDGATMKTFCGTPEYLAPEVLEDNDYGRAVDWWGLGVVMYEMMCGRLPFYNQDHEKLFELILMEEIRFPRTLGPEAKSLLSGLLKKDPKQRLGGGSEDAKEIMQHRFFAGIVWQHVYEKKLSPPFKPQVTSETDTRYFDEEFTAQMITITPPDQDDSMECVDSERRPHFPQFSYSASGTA
# Chain of Ribosomal protein S6 kinase beta-1 (Homo sapiens) (P23443 whole entry, looked up): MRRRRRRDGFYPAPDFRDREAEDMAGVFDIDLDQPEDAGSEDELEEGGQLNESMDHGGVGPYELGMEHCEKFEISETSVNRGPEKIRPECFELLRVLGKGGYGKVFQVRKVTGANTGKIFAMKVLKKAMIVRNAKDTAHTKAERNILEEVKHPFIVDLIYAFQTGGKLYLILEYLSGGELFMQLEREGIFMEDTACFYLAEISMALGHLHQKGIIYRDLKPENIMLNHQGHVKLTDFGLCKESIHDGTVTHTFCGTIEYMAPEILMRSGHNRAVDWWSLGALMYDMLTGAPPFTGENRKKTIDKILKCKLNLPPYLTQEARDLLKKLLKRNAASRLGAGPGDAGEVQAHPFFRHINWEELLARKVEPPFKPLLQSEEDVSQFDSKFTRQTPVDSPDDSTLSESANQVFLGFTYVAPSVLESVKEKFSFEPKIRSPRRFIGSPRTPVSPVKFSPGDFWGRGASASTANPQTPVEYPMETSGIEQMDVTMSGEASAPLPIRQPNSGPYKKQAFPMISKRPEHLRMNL
# Chain of Ribosomal protein S6 kinase alpha-4 (Homo sapiens) (O75676 whole entry, looked up): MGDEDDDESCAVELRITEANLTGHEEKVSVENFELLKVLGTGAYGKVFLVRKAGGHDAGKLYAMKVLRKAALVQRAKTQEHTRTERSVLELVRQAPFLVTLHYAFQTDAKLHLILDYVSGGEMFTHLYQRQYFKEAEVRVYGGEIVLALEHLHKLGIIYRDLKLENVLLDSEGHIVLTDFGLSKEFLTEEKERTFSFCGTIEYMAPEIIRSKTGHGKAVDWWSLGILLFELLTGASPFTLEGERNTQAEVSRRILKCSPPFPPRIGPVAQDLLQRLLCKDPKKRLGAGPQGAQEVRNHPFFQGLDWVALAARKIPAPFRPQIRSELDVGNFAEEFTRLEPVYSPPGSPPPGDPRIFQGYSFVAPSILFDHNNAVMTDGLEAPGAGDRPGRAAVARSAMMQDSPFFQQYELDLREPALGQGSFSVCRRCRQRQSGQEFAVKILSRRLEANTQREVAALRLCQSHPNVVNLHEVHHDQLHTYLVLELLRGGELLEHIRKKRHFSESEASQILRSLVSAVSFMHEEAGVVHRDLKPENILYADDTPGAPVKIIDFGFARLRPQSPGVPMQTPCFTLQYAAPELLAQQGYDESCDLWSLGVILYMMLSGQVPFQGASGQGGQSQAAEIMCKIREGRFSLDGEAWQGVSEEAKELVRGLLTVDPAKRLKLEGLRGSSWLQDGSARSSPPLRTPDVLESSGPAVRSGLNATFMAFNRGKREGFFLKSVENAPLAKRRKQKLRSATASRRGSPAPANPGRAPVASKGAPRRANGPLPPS
# Chain of G protein-coupled receptor kinase 6 (Homo sapiens) (P43250 whole entry, looked up): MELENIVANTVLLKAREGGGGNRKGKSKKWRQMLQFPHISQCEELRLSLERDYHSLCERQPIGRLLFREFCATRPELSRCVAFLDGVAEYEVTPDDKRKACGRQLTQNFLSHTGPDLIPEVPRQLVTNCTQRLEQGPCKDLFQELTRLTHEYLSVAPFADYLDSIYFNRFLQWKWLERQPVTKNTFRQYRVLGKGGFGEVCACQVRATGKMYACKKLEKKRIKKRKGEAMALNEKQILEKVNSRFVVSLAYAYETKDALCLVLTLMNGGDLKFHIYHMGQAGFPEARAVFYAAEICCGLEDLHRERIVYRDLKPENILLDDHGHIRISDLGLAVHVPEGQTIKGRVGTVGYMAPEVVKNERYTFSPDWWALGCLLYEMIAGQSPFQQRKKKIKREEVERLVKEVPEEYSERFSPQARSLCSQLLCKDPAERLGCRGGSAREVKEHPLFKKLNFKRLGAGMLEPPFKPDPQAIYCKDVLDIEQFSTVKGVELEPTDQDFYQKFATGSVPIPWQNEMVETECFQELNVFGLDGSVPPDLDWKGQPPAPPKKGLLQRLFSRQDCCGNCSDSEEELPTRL
# Chain of RAC-beta serine/threonine-protein kinase (Homo sapiens) (P31751 whole entry): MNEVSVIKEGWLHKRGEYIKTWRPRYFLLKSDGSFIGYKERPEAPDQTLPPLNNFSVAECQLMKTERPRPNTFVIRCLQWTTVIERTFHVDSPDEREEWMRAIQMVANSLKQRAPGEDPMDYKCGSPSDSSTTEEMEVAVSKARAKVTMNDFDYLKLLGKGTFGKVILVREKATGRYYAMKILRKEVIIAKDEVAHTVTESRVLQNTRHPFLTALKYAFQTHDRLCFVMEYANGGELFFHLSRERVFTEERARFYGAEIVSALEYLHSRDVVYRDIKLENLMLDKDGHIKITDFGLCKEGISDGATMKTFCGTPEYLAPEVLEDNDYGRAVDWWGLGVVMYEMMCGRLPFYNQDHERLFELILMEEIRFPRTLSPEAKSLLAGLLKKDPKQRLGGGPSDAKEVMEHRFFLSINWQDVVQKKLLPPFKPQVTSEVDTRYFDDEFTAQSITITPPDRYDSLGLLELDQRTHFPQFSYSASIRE
Compound,inhibition [1],inhibition [2],inhibition [3],inhibition [4],inhibition [5],inhibition [6],inhibition [7],inhibition [8],inhibition [9],inhibition [10],inhibition [11],inhibition [12],inhibition [13],inhibition [14],inhibition [15],inhibition [16],inhibition [17],inhibition [18],inhibition [19],inhibition [20]
CS(=O)(=O)CCNCc1ccc(-c2ccc3ncnc(Nc4ccc(OCc5ccccc5)c(Cl)c4)c3c2)o1,-1%,-0.87%,0.26%,0.32%,-0.1%,-0.63%,0.49%,0.68%,7.87%,-3.27%,-0.63%,-1.47%,0.86%,0.8%,-7.35%,-6.84%,0.04%,1.73%,0.22%,2.03%
COc1cc2ncn(-c3cc(O[C@@H](C)c4ccccc4Cl)c(C(N)=O)s3)c2cc1OC,0.32%,1.3%,1.65%,1.94%,1.85%,1.32%,0.89%,2.39%,9.14%,4.64%,1.42%,0.91%,0.43%,3.35%,11.4%,11.6%,4.79%,5.46%,0.94%,2.16%
NC(=O)c1ccc(-c2nc(-c3ccccn3)c(-c3ccc4c(c3)OCO4)[nH]2)cc1,0.43%,0.86%,1.27%,1.16%,0.75%,0.48%,0.64%,5.54%,1.63%,6.3%,0.14%,2.49%,1.08%,0.59%,1.5%,1.56%,2.14%,4.23%,1.26%,2.46%
O=C1NC(=O)C(c2ccc(Cl)cc2)=C1Nc1ccc(Cl)c(C(=O)O)c1,-1.69%,-1.52%,-2.06%,-1.58%,-1.65%,-1.06%,2.37%,-0.84%,-5.23%,-4.79%,-0.29%,-0.46%,0.31%,-0.42%,-1.75%,-1.95%,-2.17%,-1.54%,-1.54%,-1.25%
CCn1c(-c2nonc2N)nc2c(N3CCCC3)nccc21,-2.09%,-2.19%,-3.12%,-0.45%,-0.61%,1.15%,0.48%,2.71%,-7.43%,0.27%,-0.27%,5.42%,-0.1%,2.55%,-0.19%,11.2%,-0.68%,3.67%,-0.49%,8.23%
Cc1cc(O)cc(C)c1/C=C/c1cncc(-c2nn[nH]n2)c1,-2.92%,-4.1%,-1.95%,-2.32%,-2.52%,-2.46%,1.06%,5.14%,2.35%,4.65%,-0.28%,-0.43%,0.47%,0.57%,3.79%,1.87%,1.46%,2.78%,1.11%,1.97%
Fc1cccc(COc2ccc(Nc3ncnc4cc(-c5ccc[nH]5)sc34)cc2Cl)c1,-3.51%,-3.04%,-2.34%,-1.49%,-3.34%,-3.78%,5%,2.64%,1.96%,13.6%,-0.43%,-1.14%,0.61%,0.75%,0.34%,0.11%,3.11%,4.08%,0.99%,1.05%
O=C1NC(=O)C(N2CCc3ccccc32)=C1c1ccc(Cl)cc1,1.09%,1.67%,1.7%,2.85%,2.52%,1.75%,0.71%,3.31%,2.29%,7.76%,0.19%,0.98%,0.69%,1.86%,9.94%,7.93%,1.73%,4.02%,1.81%,1.76%
CS(=O)(=O)CCN(CC#N)Cc1ccc(-c2ccc3ncnc(Nc4ccc(OCc5cccc(F)c5)c(Cl)c4)c3c2)o1,-1.63%,-3.32%,-3.4%,-2.91%,-3.18%,-0.79%,0.99%,3.25%,6.9%,2.37%,-0.15%,-1.53%,-0.05%,-0.09%,0.54%,-1.33%,1.06%,1.76%,0.1%,0.27%
Cc1ccc(C(=O)NC2CCCCC2)cc1-c1ccc(C(=O)NCC2CC2)cc1,0.04%,0.76%,1.52%,1.72%,2.01%,0.64%,-0.29%,-3.25%,2.64%,6.92%,1.04%,0.21%,1.37%,1.51%,2.76%,3.23%,1.19%,2.43%,-0.26%,0.99%
NCc1ccc(-c2nc(-c3ccc(Cl)c(O)c3)c(-c3ccncc3)[nH]2)cc1,0.06%,0.47%,-1.18%,-0.26%,-0.23%,0.68%,-0.28%,-0.98%,-2.26%,2.84%,0.67%,-0.06%,-1.19%,1.3%,0.16%,2.56%,-0.59%,2.82%,0.03%,0.71%
COc1cc2c(cc1Nc1nc(N3CCc4ccccc43)c3cc[nH]c3n1)N(C(=O)CN(C)C)CC2,1.38%,1.39%,0.6%,1.42%,1.23%,1.23%,1.54%,-3.01%,-0.63%,-6.08%,1%,-1.14%,0.86%,1.27%,4.25%,4.71%,0.65%,1.75%,1.59%,0.46%
Fc1cccc(COc2ccc(Nc3ncnc4sc(-c5cccs5)cc34)cc2Cl)c1,0.07%,-0.67%,-0.49%,0.01%,0.23%,1.25%,1.48%,1.31%,7.27%,-0.21%,1.75%,2.49%,1.14%,1.28%,-5.35%,-7.37%,1.59%,1.29%,-0.02%,0.68%
CN1CCC(C(=O)Nc2n[nH]c3nnc(-c4ccccc4)cc23)CC1,0.8%,0.53%,3.48%,1.57%,2.3%,2.79%,7.16%,14.5%,7.52%,15.6%,0.2%,2.63%,-0.23%,0.78%,-1.68%,-1.22%,2.89%,4.31%,1.63%,2.47%
CCc1cccc(NC(=O)Nc2ccc(Oc3ccc4nc(NC(=O)OC)[nH]c4c3)cc2)c1,1.36%,0.06%,1.23%,1.45%,2.78%,-0.71%,2.37%,2.68%,4.8%,15.6%,1.75%,2.04%,0.03%,0.65%,-4.58%,-1.65%,1.22%,1.3%,4.31%,5.19%
CS(=O)(=O)CCNCc1ccc(-c2ccc3ncnc(Nc4ccc(OCc5cccc(F)c5)c(C(F)(F)F)c4)c3c2)o1,1.75%,0.54%,2.87%,0.73%,2.73%,2.96%,9.26%,5.4%,3.55%,8.92%,-0.31%,1.73%,-0.15%,0.67%,9.28%,8.53%,2.67%,2.44%,1.58%,2.22%
CCn1c(-c2nonc2N)nc2c(C#CC(C)(C)O)nc(OC[C@@H](N)c3ccccc3)cc21,38.2%,85.2%,61.2%,91.1%,48.4%,87.2%,-1.09%,-0.69%,-0.18%,16.6%,12%,48.2%,11.1%,48.5%,-5.71%,8.99%,1.92%,19.7%,5.44%,36%
CCn1c(-c2nonc2N)nc2cncc(C(=O)N3CCNCC3)c21,0.91%,2.57%,2.91%,2.21%,2.05%,5.1%,6.32%,9.53%,7.48%,9.01%,5.33%,7.84%,0.36%,3.02%,5.57%,7.4%,3.28%,4.71%,2.87%,4.44%
CN(C)c1cc2c(Nc3ccc4nc(Cc5ccccc5)[nH]c4c3)ncnc2cn1,1.02%,0.52%,2.3%,2.71%,1.37%,3.27%,2.98%,6.85%,20.5%,22.6%,-0.16%,1.32%,0.33%,0.93%,4.14%,4.53%,1.93%,2.96%,2.15%,4.96%
NC(=O)c1cccc(Nc2nccc(Nc3cccc4[nH]ncc34)n2)c1,-2.33%,1.84%,-3.71%,-1.08%,-2.36%,-1.13%,-0.32%,2.35%,-7.6%,5.88%,-0.16%,2.18%,0.71%,3.5%,-3.36%,2.78%,-1.85%,1.24%,-1.61%,4.1%
CCn1c(-c2nonc2N)nc2cnc(Oc3cccc(NC(=O)c4ccc(OCCN5CCOCC5)cc4)c3)cc21,1.6%,7.87%,2.69%,7.74%,2.01%,7.9%,6.32%,9.42%,1.38%,9.5%,6.6%,42.3%,17.8%,59%,66.8%,78.1%,56.7%,76.7%,84.6%,93%
COc1ccc(COc2ccc(Cc3cnc(N)nc3N)cc2OC)cc1,0.82%,-0.15%,0.33%,-0.17%,0.61%,0.93%,-3%,-5.27%,11%,-7.03%,1.99%,-0.63%,3.11%,3.93%,8.75%,5.97%,1.99%,1.84%,1.54%,0.73%
CS(=O)(=O)CCNCc1nc(-c2ccc3ncnc(Nc4ccc(F)c(Cl)c4)c3c2)cs1,0.62%,-0.01%,0.07%,1.1%,1.52%,-0.89%,1.59%,3.85%,5.77%,-4.62%,1.82%,3.22%,-0.31%,-0.48%,1.46%,6.15%,1.32%,1.96%,-0.63%,1.77%
COc1cc(C)c(NC(=O)CN(C)C)cc1Nc1nc(Nc2cccc(F)c2C(N)=O)c2cc[nH]c2n1,1.35%,0.96%,0.81%,1.17%,0.86%,1.72%,12.9%,51.2%,8.5%,28.1%,-0.22%,2.53%,-0.26%,1.65%,1.58%,0.97%,-0.16%,2.07%,2.03%,3.01%
COc1ccc2cc(-c3c(-c4ccncc4)nc(-c4ccc([S+](C)[O-])cc4)n3C)ccc2c1 (stereo not given),1%,0.09%,1.34%,1.69%,1.23%,0.72%,-3.74%,-0.39%,2.62%,2.42%,0.19%,1.36%,0.92%,1.62%,3.04%,1.94%,1.31%,4.13%,2.56%,2.88%
Cc1nnc(-c2ccc(C)c(-c3ccc(C(=O)Nc4cccc(C#N)c4)cc3)c2)o1,0.44%,0.29%,0.76%,0.57%,1.16%,1.22%,2.81%,3.91%,2.5%,7.22%,0.21%,2.76%,-0.92%,-0.91%,1.21%,1.62%,0.19%,2.28%,1.45%,1.91%
COc1cccc(-n2ncc3c(N/N=C/c4cccc(F)c4)ncnc32)c1,-2.98%,-3.97%,-2.03%,-2.75%,-1.82%,-1.99%,3.44%,0.12%,1.93%,10.3%,0.1%,-0.68%,1.2%,0.38%,0.41%,-0.25%,2.4%,2.89%,0.65%,2.01%
